Source: the supplement of paper PMC11417369
The full ranking holds about 25,000 sequences; the median of “ln(normalized median fluorescence intensity)” is about 9.3, and the highest 2% start at about 10. The sample as a whole holds a higher share of the highest values than the screen did.

These sequences were tested on PF3D7_0420300 AP2 domain 1 (GST-tagged) (assay: gcPBM binding intensity (ln(normalized median fluorescence intensity)); higher = stronger DNA binding).
In short: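 Using an Agilent 4 × 180k array, primer-extended double-stranded 36-bp intergenic genomic probes and negative controls were exposed for 1 h to GST-fused P. falciparum DNA-binding domains expressed in E. coli. Binding was carried out in 1× PBS with 1% milk, 0.2 mg/ml BSA, 0.5% salmon testes DNA and 0.03% Triton X-100, and protein was detected with Alexa488 anti-GST antibody and a 488 nm scan. Binding intensity is the highest Masliner-normalised natural-log median intensity across replicate spots of either probe orientation.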

Sequence | gcPBM binding intensity (ln)
CTTTGCCTTAAAAAGGAACACACATGCTTTTTTTAG [CACACA_site8219] | 9.22
TAAATAATGTAAAAAACATCATCAAAATGTTAATTA [CACACA_negctrl_site1768] | 9.09
CATACACCCATACATACACACATACATACACCCATA [CACACA_site5124] | 9.78
AAAAAAAAAAAGAAGGGTACATATTATATATAATAT [XGTACX_site6204] | 9.43
ATATATATGGAAACAGTGCAATACATATATATATAT | 9.71
AGATAAAATATATACACACACATAAATACGTACAAA [CACACA_site1086] | 10.1
TTAATACCCGGACACACACACACAAAATAAAATACA [CACACA_site4296] | 10.2
ATAAATATTAAAAGTACACACAGATACACTAATTAT [CACACA_site1808] | 9.75
AAATATAAATGGTAATACACATACACACACACATAC [XGTACX_negctrl_site459] | 10.2
TTCATTCTATAAAACACACAAATATTTTTGTATCCC [CACACA_site6458] | 9.2
ATGATCATAAAACACACACACAAAAAAAAAAAAAAA [CACACA_site1805] | 9.51
ACATATAAAATATATACACACATATAAATACATTAA [CACACA_site3867] | 9.75
TTTAACATAAATTAAACACACAATAAAATACATTAA [CACACA_site6699] | 9.54
ATTAATTATATATATACACACACATACACCCAAATA [CACACA_site9126] | 10
ACACGCACATATATATAAATATATATATATATAAAT [CACACA_negctrl_site1781] | 9.21
AAAAAAATAATCATCACACACGGAGAATGTCCAATA [CACACA_site5305] | 9.6
AATTATCAGGAATGATGTACTGAAATAAAAAAAAAA [XGTACX_site3280] | 9.11
TAATATGAAATGTGTACACACGCACCCACAAAAAAA [CACACA_site8949] | 9.74
ACAATAAACATATATACACACACAAAAAAAAAAACA [CACACA_site8033] | 10.3
TAAATATATATTATATGTACTTATATATATATATAT [XGTACX_site4448] | 9.13
GTATCAAAAGAATACACACACACATACAGATATATA [CACACA_site5975] | 10.1
AGTGTATTAAATTTTGAACACACAAAATAAAACATA [CACACA_site8483] | 9.43
ATATTATAGATATACACACACACATGCATGCACATA [CACACA_site6203] | 10.1

Sequence | gcPBM binding intensity (ln)
AATATATATATATATACACACACACCGATATATATA [CACACA_site8158] | 10.1
AAAAAAAAAAGACACACACACACAAATACATACACA [CACACA_site6472] | 10.1
TACATATACAGACACACACACACACCCCCACAAAAA [CACACA_site495] | 10.3
ACCTACATAACATACACACGCATATATATAATTTTA [CACACA_site2847] | 9.64
TCGGGAGGGGGGAAGCGTACATATATAAAATTATTA [XGTACX_site4683] | 10.2
TATATAAATAGACACACACACACCTTATAATTACTA [CACACA_site7828] | 10
ATTATCTATCGTTTTTGTACTTACACCTTAATACAA [XGTACX_site7337] | 9.58
AACTTGTATTTATACACACACACACTGTCTTTTTTT [CACACA_site7009] | 10.3
ATATGTTTATTAAATGCATGTCAAGACTTAAGATAT [TGCATGCA_site329] | 9.24
ACATATACATATATATGTACATAAATATATATATAT [XGTACX_site8630] | 9.17
GCTAGTTTTTTTTGGCGTACAGTACCGGTTTACTTT [XGTACX_site2606] | 9.42
CCATAAAAAGGATACACACACACACCCACATATATA [CACACA_site903] | 10.2
ATAAATAATATAAATACACACTAAAAAAAATATATA [CACACA_site4456] | 9.7
ATATATATTTTTATTTGTACATAATTTTTTTTGTGA [XGTACX_site6378] | 9.21
ATAAAGCACACCGACACACACATATATATATATATA [CACACA_site1047] | 9.8
ACTGTGGGAATAACCACACACACACCCACATATATA [CACACA_site3542] | 10
ATTTCACAGAGACACACACACAATATATTTCCTTTT [CACACA_site7773] | 9.94
AAATACTGATTTGGTTGTACATGTGCACTATATAAC [XGTACX_site3795] | 9.35
AAAAAATTCATATATACACACACGCACATATATATA [CACACA_site4226] | 9.84
AACAAATACAGACACACACACACACCCAAAAAAAAA [CACACA_site515] | 9.99
ATAAAAAAAAGAAAAACACACACATATATATATATA [CACACA_site8243] | 9.61
TGTGCCCAAAATTATGCACACACCTAAAATTAATTT [CACACA_site2914] | 9.42
ATCAGTCGGCAGGACAGTACACAGTAGCCAGAAAAT [XGTACX_site2550] | 9.49

Sequence | gcPBM binding intensity (ln)
CATACATACAAACACACACACATATAAATACATACA [CACACA_site4625] | 10.2
TACCCTGATCGGCATGCATGTAAGTAACAAATATAT [TGCATGCA_site153] | 9.22
ATATAAATTCAAATTACACACATTTATTTTTTTTAC [CACACA_site53] | 9.44
ATAATATAGAAACACACACACATATATATATACATT [CACACA_site555] | 10.2
CTAAAATACAGACACACACACACATATATATATATA [CACACA_site4150] | 9.93
TGTTATATCAATAATATATAATAATACCCTTCTTTT [CACACA_negctrl_site1682] | 9.06
CGCACACGCAGACACACACACACATATAAATAAATA [CACACA_site7101] | 9.86
AAAGAAAAATTAACATGTACAAAAATTACTTGTTCA [XGTACX_site6725] | 9.21
TACCTATACCTATACACACACACACGGAAATAAATA [CACACA_site6750] | 10.3
TATATATATAAATACACACACACACCGATATATATA [CACACA_site5408] | 10.1
CATATTTGTGGACACACACACATATTTATATATATA [CACACA_site5887] | 9.75
TTTTGTTATTATAAATAGTAACATTTGTGAATATAT [TGCATGCA_negctrl_site132] | 8.92
TATTTGGGTATTTTTACACACATTAAAATATATATA [CACACA_site5800] | 9.33
TAAATACAGAAACACACACACAAATATATACATACA [CACACA_site2880] | 10.1
ATTTTCTTTTCCATAGTGCAATATAATTATCCATCA [GTGCAC_site9547] | 9.29
ATACTAACATTTTTTTGTACATATAACTATAAAATA [XGTACX_site1033] | 9.16
AGAAAGAAAGAATACACACACACATATATAAATATC [CACACA_site7716] | 10.2
TATATTGATGATGATAGTACGTATGATTAGAAAAAA [XGTACX_site8989] | 9.18
AATAAAAAGGAACACACACACACACCGATATATATA [CACACA_site5895] | 10.2
TACACAGACGGACACACACACACACTAGAAAAAAAA [CACACA_site4435] | 10
TGCACAAAATTATGCACACACCTAAAATTAATTTTT [CACACA_site5596] | 9.46
AATATAATATAATGCACACATAAACAAAAAAAAAAT [CACACA_site1304] | 9.89
TTTATATTATTTTAAACATGCACAAGTATAATTTAT [TGCATGCA_site233] | 8.97

Sequence | gcPBM binding intensity (ln)
AAATTTGGCAAACACACACACACACCCACACCCACA [CACACA_site8095] | 10.2
GTTCATAAATTAAACACACACACACCGCTGGATACC [CACACA_site5779] | 10.1
AATCTAATATAATGCACACATAAAAAAAAATCAAAC [CACACA_site3633] | 9.8
CATAGATACATACACGCACACACATATATATATATA [CACACA_site13] | 9.87
AATTCTTTCATATATTGTACGTATTCCCATAAAATA [XGTACX_site5923] | 9.36
TACACAAACAGACACACACACACACGCGCACAAAAA [CACACA_site7192] | 10.2
AAAAAAAATAAAAATAGTACTCAAAAAATTATGAAT [XGTACX_site3073] | 9.19
TAAAAAAAATAGCATACACACATATATACCTATATA [CACACA_site4535] | 9.72
AGATAAAATAAATACACACACATAAATACGTACAAA [CACACA_site4739] | 10.2
TATATATAGAAACACACACACACACCCAAGCGTAGC [CACACA_site63] | 10.2
TACATAAATTAATAGTCACACACGTATTTTTTATAT [CACACA_site8806] | 9.45
TTAAACCGTGGGAGCACACACACACCCAGACACATA [CACACA_site4337] | 9.86
TATATATTTATTTATAGTACACTATTTATGAAAACC [XGTACX_site3062] | 9.1
TAATAATCCACAAGCACACACACACCCATATATATA [CACACA_site1267] | 10
TATAAATTTATAAATAGTACATATATTTATATATAT [XGTACX_site6433] | 9.07
AACAAAAAAACAAACACACACACACGCATATTTATA [CACACA_site7680] | 10.2
ACATGTAAATTTACATGTACATGTAACACTTAATAT [XGTACX_site4575] | 9.39
AATAGAAAAAAAAAATGTACACATATAAAAGCATAT [XGTACX_site6306] | 9.77
TTAGGCAAGGCGGGGGGTACGTTTTTATATAATTAT [XGTACX_site8029] | 10.6
AAAAAAAAAAAACACACACACACACCCATATACATA [CACACA_site2664] | 10.3
AAAGACGTTTATAAATGTACATACACTTTAAAAGTT [XGTACX_site8753] | 9.08
CAATTTATAAAGAAAACACACATATACCTATATACA [CACACA_site6710] | 9.55
TATATATAAAAACACACACACACACCCTATAATTAT [CACACA_site4063] | 10.3
